The values below come from ChEMBL document CHEMBL1157539, “Thousands of chemical starting points for antimalarial lead identification” (Nature, 2010).

Broadly, the Inhibition is the relative decrease from the control value, in per cent.

For this experiment, the system named is Plasmodium falciparum. The experiment is described as follows: GSK_TCMDC: Inhibition of Plasmodium falciparum Dd2 in whole red blood cells, using parasite LDH activity as an index of growth. Test compounds present at 2uM. The class given is functional.
The compound `O=C(Nc1ccc(-c2cccc(-c3nc4cc(F)ccc4[nH]3)c2)cc1)Nc1ccc(Cl)c(Cl)c1` came in with an Inhibition of 24%.
The same measure for `Cc1cc(N(C)C)nc(Nc2ccc(NC(=O)C3CCCCC3)cc2)n1`: 68%.
With `OC(CNCc1ccccc1OCc1ccccc1)c1cccc(I)c1` (stereo not given) the figure was 100%; with `CN(C)CCNC(=O)NC1CN(c2ncnc3cc(-c4ccccc4)sc23)C1.O=C(O)C(F)(F)F`, 39%.
Consider `Br.CCn1c2c(c(=N)c3ccccc31)CCC2`, for which the Inhibition was 61%.
For the compound `CCOc1c(CNCCCCCCNCc2ccc3ccccc3c2OCC)ccc2ccccc12.CS(=O)(=O)O`, the Inhibition came to 78%.
With `Cc1ccc(CNC(=O)[C@H](CC(C)C)Nc2cc(C)nc(NCC3CCCCC3)n2)cc1.O=C(O)C(F)(F)F` the figure was 44%.
The same measure for `c1nc2nc3c(c(Nc4ccc5c(c4)CCC5)n2n1)CCC3`: 70%; for `CCOc1ccc(C2CCN(CCCCNC(=O)c3ccc(NC(=O)c4ccc(Cl)cc4)cc3)CC2)c(Cl)c1`: 96%.
The same measure for `Cc1cc(NC(=O)c2cc(S(=O)(=O)N3CCCCC3)ccc2C)no1`: 29%.
On to `CN(C)C1CCN(CC#Cc2cc3ncnc(Nc4ccc(OCc5cccc(F)c5)c(Cl)c4)c3s2)CC1`, for which the Inhibition turned out to be 5%.
`CCN(CCCN1CCCCC1)c1cc(C)nc(Nc2ccc(F)c(C(F)(F)F)c2)n1.O=C(O)C(F)(F)F` displayed an Inhibition of 93%.
With `CCc1cccc2c(C#N)cn(CC(=O)NCCc3ccccc3)c12` the figure was 64%; with `O=C(NC1CCCCN(Cc2ccccc2O)C1)c1cc(F)cc(F)c1.O=C(O)C(F)(F)F` (stereo not given), 52%.
The same measure for `O=C(Cc1cccc(Cl)c1)Nc1cccc(-c2c[nH]c3nc(Nc4ccccc4)ncc23)c1.O=C(O)C(F)(F)F`: 70%.
`Cc1cccc2nc(-c3ccc(-c4ccc(CN5CCN(CC6CCCN(C)C6)CC5)cc4)cc3)[nH]c12.O=C(O)C(F)(F)F` (stereo not given) returned an Inhibition of 99%.
With `OC[C@H]1CCCN1CC#Cc1cc2c(Nc3ccc(OCc4cccc(F)c4)c(Cl)c3)ncnc2s1` the figure was 6%; with `CCOC(=O)c1c(CN2CCCC2)n(-c2ccccc2)c2cc(Br)c(O)cc12`, 53%.
With `CCc1ccc2nc(-c3ccc(F)cc3)nc(SCC(=O)Nc3sc(C)c(C)c3C#N)c2c1` the figure was 5%; with `COc1cc(OC)c2c(C)cc(NCCCn3ccnc3)nc2c1`, 22%.
The same measure for `NC(=O)c1ccc(NCC(=O)Nc2cccc(-c3cccc(-c4nc5cc(C(F)(F)F)ccc5[nH]4)c3)c2)cc1`: 41%; for `Cl.N#Cc1ccc2c(c1)CCN(CCC1CCC(NC(=O)/C=C/c3c[nH]c4c(Br)cccc34)CC1)CC2` (stereo not given): 65%; for `COc1cccc(NC(=O)c2ccc(NCCCN3CC(C)CC(C)C3)c([N+](=O)[O-])c2)c1` (stereo not given): 68%.
Compound `COc1ccc(C2CCN(CCN3CCC(NC(=O)c4cccc(-c5ccncc5)c4)CC3)CC2)c(OC)c1` returned an Inhibition of 24%.
With `Cc1cc(Nc2ccc(Oc3ccc(Cl)cc3)cc2)nc(N)n1` the figure was 71%.
The same measure for `O=C(Cc1ccccn1)Nc1cccc(-c2cccc(-c3nc4cc(C(F)(F)F)ccc4[nH]3)c2)c1`: 22%.
In turn, `COc1c(CCNCCCCNCCc2cc(Cl)c3ccccc3c2OC)cc(Cl)c2ccccc12.CS(=O)(=O)O` registered an Inhibition of 100%.
The same measure for `CN(C)CCCNCc1ccc(-c2ccc(CNCCOc3ccccc3)cc2)cc1.O=C(O)C(F)(F)F`: 53%; for `O=[N+]([O-])c1ccc2c(c1)c1ccccc1n2Cc1ccccc1O`: 84%; for `O=C(Nc1cccc(CN2CCCN(Cc3cccc(Cl)c3)CC2)c1)c1ccc(Cl)c(Cl)c1.O=C(O)C(F)(F)F`: 17%.
With `CCCN(CCC)CCCN(CCCN(CCC)CCC)c1cc(C)nc(Nc2ccc3cc(Br)ccc3c2)n1.Cl` the figure was 99%; with `CC(C)Oc1cc2c(cc1NS(=O)(=O)c1ccc(-c3ccc(Cl)cc3)cc1F)CCN(C)CC2.Cl`, 2%.
Turning to `CC(CN1CCN(C)CC1)C(=O)Nc1cccc(-c2ccc(-c3nc4cc(F)ccc4[nH]3)cc2)c1` (stereo not given), the Inhibition came out at 98%.
The same measure for `CCNCc1ccc(-c2cc3ncnc(Nc4ccc(OCc5cccc(F)c5)c(Cl)c4)c3s2)[nH]1`: 74%.
The same measure for `COc1ccc(NC(=O)Nc2cccc(-c3cccc(-c4nc5cccc(C)c5[nH]4)c3)c2)cc1`: 43%; for `COc1ccc(CN(C)CCCc2ccc(NC(=O)c3cc4ccccc4[nH]3)cc2)cc1OC.O=C(O)/C=C/C(=O)O`: 31%.
`CC(=O)c1sc2ccccc2c1O` gave an Inhibition of 0%.
With `COc1cc(-c2ccc(-c3cnc(N)nc3OC)[nH]2)cc(OC)c1OC` the figure was 54%; with `CCc1nc(N)nc(N)c1-c1ccc(C(C)(C)C)cc1`, 0%; with `COc1ccccc1CN1CCC(NC(=O)c2ccc(-c3cccc(Cl)c3)s2)CC1.O=C(O)C(F)(F)F`, 9%.
